High-throughput results as filed in PubChem.
An excerpt weighted towards active compounds, which were near 4.3% of everything screened.
Anthrax LF prot: inhibitors of Bacillus anthracis lethal factor protease | inhibition, % at 10 µM | hit rate 0.12% among 360,000 | P15917 | multiplex microsphere protease cleavage assay, LF; further: plate controls were buffer without enzyme for full effect and enzyme alone for no effect
BoNT-A LC inh2: inhibitors of Botulinum neurotoxin A light chain protease; hit rate 0.17% among 360,000; AID 588499; inhibition, % at 10 µM; multiplex microsphere protease substrate cleavage, flow cytometry; further: plate controls were buffer without enzyme for full effect and enzyme alone for no effect
MazEF act: activators of E. coli MazEF toxin-antitoxin RNase | FAM/BHQ RNA-DNA oligo cleavage fluorescence, 5 h | activation, % at 20 µM | hit rate 0.32% among 350,000 | AID 504720; in the data active means activation above about 50%
Target sequence (P0AE70 whole entry, looked up): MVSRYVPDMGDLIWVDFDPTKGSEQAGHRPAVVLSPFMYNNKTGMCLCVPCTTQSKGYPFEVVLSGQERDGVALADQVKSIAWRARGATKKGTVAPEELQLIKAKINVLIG
BoNT F protease: BoNT F light chain protease inhibition; Multiplex microsphere protease cleavage assay, flow cytometry; inhibition, % at 10 µM; hit rate 0.22% among 360,000; in the data active means inhibition above about 35%, passing the limit was not always enough; inconclusive means no clear call, values can overlap the other calls; further: plate controls were buffer without enzyme for full effect and enzyme alone for no effect
PfHsp40 rescue: rescue of PfHsp40-mediated yeast toxicity; S. cerevisiae expressing PfHsp40, growth rescue, ATP luminescence; AID 504582; growth rescue, % at 12.5 µM; hit rate 0.68% among 340,000; in the data active means growth rescue above about 28%, passing the limit was not always enough; inconclusive means no clear call, values can overlap the other calls;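 further: yeast W303a lacking pdr1 and pdr3 grown in galactose medium; growth measured after three days at 30 °C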
Autofluor counter: compound fluorescence in toxin protease inhibitor counterscreen; fluorescence intensity (concentration not given with the values); compound autofluorescence counterscreen, microsphere flow cytometry; stronger effect = higher value; hit rate 3.1% among 360,000; in the data active means fluorescence intensity above about 16000; inconclusive means no clear call, values can overlap the other calls
* = called active by the depositor; ? = inconclusive; / = not tested or not shown. Unless noted, no stated cut-off is given here; in the data, active means inhibition above about 30%; inconclusive means no clear call, values can overlap the other calls; inactive means below that.

SMILES | Anthrax LF prot | BoNT-A LC inh2 | MazEF act | BoNT F protease | PfHsp40 rescue | Autofluor counter
Cc1ccc(NC(=O)c2c(C(F)(F)F)nn(C)c2SCc2cccc(C(F)(F)F)c2)cc1C | -5 | -2 | -1 | -8 | 1 | 16554*
COc1ccc(-c2nnc(SC(C)C(=O)Nc3nccs3)n2Cc2ccccc2)cc1OC (stereo not drawn) | -8 | 0 | -2 | -6 | 1 | 20588*
Clc1ccccc1CN1CCN(c2ccccc2)CC1 | 2 | 1 | -10 | 7 | 1 | 5857
CC(C)C[C@@H](CNCC(=O)[C@H](CC(C)C)NC(=O)c1[nH]cnc1C(=O)N[C@@H](C)CN)NC(=O)c1nc[nH]c1C(=O)N[C@@H](CC(=O)O)C(=O)O | -9 | 0 | 3 | 0 | 0 | 4030
Cc1nc(Nc2ccc3c(c2)OCCO3)c2oc3ccccc3c2n1 | -2 | 0 | 2 | -4 | -1 | 2440
CC1CN(C(=O)COC(=O)c2ccc3ncsc3c2)CC(C)O1 (stereo not drawn) | -1 | 0 | -18 | -7 | 2 | 2908
CCOC(=O)C1C2C=CC3(CN(Cc4cccs4)C(=O)C13)O2 (stereo not drawn) | 4 | 1 | 1 | 5 | 1 | 2963
O=C(CSc1nccc(=O)[nH]1)c1c[nH]c2ccccc12 | -3 | -1 | 4 | -8 | -1 | 5190
COc1ccc(NC(=O)C2CCN(c3cnccn3)CC2)cc1OC | -7 | 0 | 1 | 2 | 1 | 3655
CN(C(=O)c1cccc(NC(=O)Cc2ccc(NC(=O)C3CCCN(C(=O)C4CCC4)C3)cc2)c1)C1CCCC1 (stereo not drawn) | -4 | 0 | -1 | -6 | 0 | 2947
C/C(Cn1cnc([N+](=O)[O-])n1)=N\NC(=O)c1cccc(F)c1 | 0 | 0 | 3 | 36* | 0 | 4265
Cc1cc(C)cc(NS(=O)(=O)c2ccc3[nH]c(=O)ccc3c2)c1 | -4 | -3 | -2 | -2 | 0 | 3848
COc1cccc(-c2nnc3n2N=C(c2cccc(Br)c2)CS3)c1 | 0 | ? | -12 | -5 | -1 | 20881*
COc1cc(C(=O)NNC(=O)c2ccccc2OCc2c(C)noc2C)cc(OC)c1OC | -4 | -2 | 0 | -3 | 3 | 6531
COC(=O)c1cccnc1-n1c(=O)c2cccnc2n(Cc2ccc(Cl)cc2)c1=O | -1 | 0 | 0 | 2 | 0 | 22186*
COc1ccc(OC)c(NC(=O)C2(C)CCN2C(C)C)c1 (stereo not drawn) | -8 | -1 | / | 0 | / | 3405
N#CCSc1nc2cc(C(=O)N3CCC(C(N)=O)CC3)ccc2c2nc3ccccc3n12 | 0 | 2 | -13 | 1 | 2 | 20618*
CC(=O)Oc1ccc(-c2cccc(C(=O)NCC(=O)O)c2)cc1 | -1 | -2 | 11 | -2 | -1 | 23862*
COc1cc(/C=C2/C(=N)N3C(=NC2=O)SN=C3S(=O)(=O)C(C)C)ccc1OC(=O)c1ccco1 | / | / | 45 | / | -1 | /
CCCNC(=O)c1nnsc1S(=O)c1ccc(Cl)cc1 (stereo not drawn) | -1 | -1 | 7 | -13 | 16 | 4856
c1ccc(-c2csc(-n3cnnn3)n2)cc1 | 0 | 2 | -10 | 5 | 2 | 21991*
CCCCC1CCC(C(=O)NCc2ccc3c(c2)OCO3)CC1 (stereo not drawn) | 0 | -2 | 3 | -2 | 1 | 23610*
CC(=O)N1CCN(c2cc(N3CCc4ccccc4C3)c(F)cc2[N+](=O)[O-])CC1 | -4 | -5 | 7 | -8 | 1 | 17226*
CCC(=O)NC(=S)NNC(=O)c1ccc(OC)cc1 | 1 | 0 | 5 | 0 | 6 | 9274
COc1ccc(NC(=O)CN2CCC(NC(=O)C3CCCCC3)CC2)cc1 | -1 | 0 | -9 | -2 | 0 | 23189*
CN(C)c1ccc(C2(c3ccc(N(C)C)cc3)OC(=O)c3cc(N)ccc32)cc1 | -4 | 0 | -4 | 0 | -1 | 3672
O=P(OC1CCCCC1)(OC1CCCCC1)C(O)c1ccc(Cl)cc1Cl (stereo not drawn) | -7 | 1 | 21 | -2 | 1 | 9572
CCCS(=O)(=O)NC(=O)C1(C)CCCN(C(=O)c2nc3ccccc3s2)C1 (stereo not drawn) | -3 | 0 | / | -1 | / | 3558
O=C(CNS(=O)(=O)c1ccccc1)Nc1ccc(C(F)(F)F)cc1 | -3 | 0 | -4 | -4 | -1 | 10817
Cc1ccc(Cn2c(CN3CC(C)OC(C)C3)nc3c2c(=O)[nH]c(=O)n3C)cc1 (stereo not drawn) | -3 | 0 | 1 | 0 | 0 | 20485*
